# Experimental data: publication PMC4336329 (PLoS ONE, 2015)
# The campaign covered roughly 310,000 compounds. About 14,000 (4.5%) showed an effect of 50% or more. Effects have a minus sign here. The entries come from a sample that favours strong results as a whole.
# Target: human ether-à-go-go-related gene (hERG) potassium channel (human, UniProt Q12809)
# Assay: primary screen, population patch clamp on CHO cells stably expressing hERG; higher = less effect of the substance
# 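Further: peak tail current of the secondary pulse compared with the same well before compound.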
# Chain of human ether-à-go-go-related gene (hERG) potassium channel (Q12809 whole entry, looked up): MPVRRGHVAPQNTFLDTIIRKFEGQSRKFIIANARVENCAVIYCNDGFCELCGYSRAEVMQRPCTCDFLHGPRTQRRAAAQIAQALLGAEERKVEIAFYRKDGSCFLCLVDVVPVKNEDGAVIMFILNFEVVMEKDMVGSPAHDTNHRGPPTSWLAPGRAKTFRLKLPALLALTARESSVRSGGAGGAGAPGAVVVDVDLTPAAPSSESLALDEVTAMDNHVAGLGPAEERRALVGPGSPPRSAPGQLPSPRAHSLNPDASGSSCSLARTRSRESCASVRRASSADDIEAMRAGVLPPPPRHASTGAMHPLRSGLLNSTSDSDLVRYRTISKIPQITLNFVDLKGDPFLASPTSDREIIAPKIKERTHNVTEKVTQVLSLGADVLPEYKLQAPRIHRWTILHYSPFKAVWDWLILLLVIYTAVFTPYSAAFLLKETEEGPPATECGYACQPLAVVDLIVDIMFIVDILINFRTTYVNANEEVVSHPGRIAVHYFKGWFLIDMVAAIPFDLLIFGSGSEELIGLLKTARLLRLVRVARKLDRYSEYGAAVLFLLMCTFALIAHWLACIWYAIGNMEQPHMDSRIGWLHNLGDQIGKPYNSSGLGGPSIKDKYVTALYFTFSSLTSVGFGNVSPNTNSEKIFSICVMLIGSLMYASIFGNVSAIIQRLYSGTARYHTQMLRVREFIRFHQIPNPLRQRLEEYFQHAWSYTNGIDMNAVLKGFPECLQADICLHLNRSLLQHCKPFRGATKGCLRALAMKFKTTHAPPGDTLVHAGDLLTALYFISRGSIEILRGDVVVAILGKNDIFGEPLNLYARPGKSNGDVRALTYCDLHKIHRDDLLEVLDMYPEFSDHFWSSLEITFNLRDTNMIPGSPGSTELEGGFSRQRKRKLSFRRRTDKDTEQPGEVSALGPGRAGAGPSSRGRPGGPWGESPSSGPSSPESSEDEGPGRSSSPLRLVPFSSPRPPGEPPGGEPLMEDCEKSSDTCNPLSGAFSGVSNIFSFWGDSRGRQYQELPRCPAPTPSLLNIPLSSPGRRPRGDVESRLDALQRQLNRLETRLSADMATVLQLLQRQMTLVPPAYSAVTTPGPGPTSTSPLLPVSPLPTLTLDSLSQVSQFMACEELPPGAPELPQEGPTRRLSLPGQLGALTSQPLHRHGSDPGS
row,Compound,"hERG current change (%, negative = inhibition) at 10uM [%]"
1,Cc1ccc(S(=O)(=O)N(C)C)cc1NC(=O)CSc1nc2ccccc2[nH]1,-29.4
2,O=C(C1CC(=O)N(c2ccc(Cl)cc2)C1)N1CCN(Cc2ccc3c(c2)OCO3)CC1 (centres unmarked),-67.7
3,CC(C)CCN(Cc1ccco1)S(=O)(=O)c1csc(C(N)=O)c1,-14.9
4,CCn1cnc2sc(C(=O)N(Cc3ccc(N(C)C)cc3)Cc3ccco3)c(C)c2c1=O,-22.2
5,CCOC(=O)C1(CC)NC(c2ccc(OC)c(OC)c2)C2C(=O)N(c3cccc(C(C)=O)c3)C(=O)C21 (centres unmarked),16.5
6,CCOc1ccc(OCCC(=O)OCC(=O)N2CCN(c3ccc(OC)cc3)CC2)cc1,6.92
7,CN(CC(=O)Nc1ccc(N2CCOCC2)cc1)C(=O)c1cc(F)c(F)cc1Cl,-38.3
8,COc1ccc(-c2cc(C(F)(F)F)n3nc(C(=O)N4CCN5CCCC5C4)cc3n2)cc1OC (centres unmarked),-64.4
9,O/N=C/C1=C(Cl)c2ccccc2CC1,-4.9
10,CCOC(=O)C1CCN(S(=O)(=O)c2ccc(OC)c(C(=O)N3CCCCCC3)c2)CC1,-12.5
11,COc1ccc(-c2nnc3sc(C4CCCCC4)nn23)cc1OC,-51.1
12,CCOCCCNC(=O)CN1C(=O)COc2ccc(S(=O)(=O)N3CCC(C)CC3)cc21,6.25
13,O=C(Cn1nc(-c2ccccc2)ccc1=O)Nc1ccc(N2CCN(C(=O)c3cccs3)CC2)cc1,-18.5
14,O=C(/C=C/c1ccccc1)N1CCC(c2ccccc2)C1 (centres unmarked),-57.6
15,O=C1CCCN1CCCNc1ncnc2sccc12,3.29
16,NC(=O)c1ccccc1NC(=O)CN1CCN(Cc2ccc(Cl)cc2Cl)CC1,-76.1
17,CC(Oc1ccc(C#N)cc1)C(=O)NC1CCCC1 (centres unmarked),-12.9
18,COc1ccc(N=CC2=C(O)c3ccccc3C2=O)cc1,11.1
19,COc1ccc(/C=N/NC(=O)c2ccc(C)cc2)cc1CN1CCN(c2ccc(F)cc2)CC1,-69.8
20,N#Cc1ccc(CN2CCN(C(=O)c3ccccc3)CC2)c(Cl)c1,-33.2
21,Cc1ccc(NC(=O)C(Cc2ccccc2)NC(=O)c2ccco2)cc1 (centres unmarked),-3.13
22,O=C(C1=C[C@H](c2ccccc2)C[C@H](OCCCCO)O1)N1CCN(Cc2ccccc2)CC1,-38.9

row,Compound,"hERG current change (%, negative = inhibition) at 10uM [%]"
1,Cc1ccc(-c2ccc(CCC(=O)O)o2)cc1,14.5
2,CC(C)(C)c1ccc(C(=O)NC2CCN(Cc3ccccc3)CC2)cc1,-65.3
3,CN(C)Cc1ccccc1Sc1ccc(O)cc1O.O.O=C(O)/C=C\C(=O)O,-3.84
4,CSc1nnc2n(C)c3c(c(=O)n12)C1(CCCC1)Cc1ccccc1-3,2.33
5,COc1cc(/C=C2\C(=O)N(CCC#N)N=C2C)ccc1OCC(=O)Nc1ccccc1,-7.3
6,COc1ccc(C(=O)NCC(=O)OCC(=O)c2cc(OC)c(OC)c(OC)c2)cc1OC,28.5
7,CCOC(=O)CN(C(=O)CSc1nnc(-c2ccc(OC)c(OC)c2)o1)c1ccc(F)cc1,-49.6
8,CC(Sc1nc2ccccc2c(=O)n1CC1CCCO1)C(=O)N(C)Cc1ccccc1 (centres unmarked),-59.8
9,O=C(CCS(=O)(=O)c1ccc(Cl)cc1)N1CCN(c2ccccc2F)CC1,-12.2
10,Cc1ccc(-n2c(C)nnc2SCC(=O)N2CCc3ccccc3C2)cc1C,-21.9
11,CCCCCCCCN=Cc1c(O)[nH]c(=O)[nH]c1=O,4.9
12,CCOC(=O)Cc1csc(NC(=O)c2cccc(Cl)c2)n1,-13
13,O=C(COC(=O)c1cccc(Cl)c1)Nc1cc(Cl)ccc1Oc1ccccc1,15.1
14,COc1ccc(Nc2c3c(nc4ccccc24)CCCC3)cc1OC,-73.2
15,COC(=O)C1=C(N)Oc2cc(C)n(Cc3ccncc3)c(=O)c2C1c1cccnc1 (centres unmarked),-14.8
16,Cc1cc(C)cc(NC(=S)N2CCC(N(C)CC3CCCO3)CC2)c1 (centres unmarked),-52
17,O=c1[nH]c2ccccc2nc1C(Cl)c1ccccc1 (centres unmarked),2.52
18,O=C1CCN(Cc2nnnn2CC2CCCO2)c2ccccc2N1 (centres unmarked),2.18
19,c1ccc(Oc2cccc(OCCn3cncn3)c2)cc1,-12.7
20,Cc1c(CCC(=O)O)c(=O)oc2cc3occ(-c4ccc(Cl)cc4)c3cc12,21.7
21,CC(=O)n1c(=O)c2ccccc2c(=O)n1-c1ccccc1,3.89
22,Cc1ccc(/C(O)=C2/C(=O)C(=O)N(CCN3CCOCC3)C2c2cccs2)cc1 (centres unmarked),8.67

row,Compound,"hERG current change (%, negative = inhibition) at 10uM [%]"
1,Cc1ccc(NC(=O)CSc2nnc(-c3ccoc3C)n2CCCN(C)C)cc1Cl,-69.3
2,CCOc1ccc(/C=N/NC(=O)c2ccc(O)cc2)cc1CN1CC2CC(C1)c1cccc(=O)n1C2 (centres unmarked),4.7
3,O=C(CSc1ncccc1-c1nc2ccccc2[nH]1)N1CCCCC1,-16.3
4,Cc1ccc(C)c(-n2nnnc2SCC(=O)NCC2CCCO2)c1 (centres unmarked),-4.18
5,CC(=O)N/C(=C/c1ccc2c(c1)OCO2)C(=O)NCCCO,23.3
6,Cc1ccc(NC(=O)COC(=O)CCc2c[nH]c(=O)[nH]2)cc1,1.45
7,OCCN(Cc1ccccc1)Cc1ccc(C(F)(F)F)cc1,-3.33
8,O=S(=O)(/N=C(/Nc1cccc2ccccc12)c1ccc(F)cc1)c1ccccc1,-42.8
9,O=C(c1ccc(F)cc1)N1CCC(C(=O)N2CCN(S(=O)(=O)c3cccc([N+](=O)[O-])c3)CC2)CC1,-34.5
10,Cc1nn(C)cc1CN1CCC(CO)(CCOc2ccccc2)CC1,-22.6
11,CC(OC(=O)C1CCN(S(=O)(=O)c2ccc(Cl)cc2)CC1)C(=O)N1CCc2ccccc21 (centres unmarked),-16.4
12,COc1cc(NC(=O)c2ccc3c(SCC(=O)O)c4c(nc3c2)CCCC4)cc(OC)c1OC,12.3
13,C/C(=N/N1CCN(Cc2cccc3ccccc23)CC1)c1cccnc1,-50.1
14,Cc1nc(-c2ccc(Cl)cc2)sc1C1(C)CC(c2ccc(OC(F)(F)F)cc2)=NO1 (centres unmarked),10.3
15,CCOc1ccc(-n2c(C)cc(/C=C3/C(=N)N4C(=NC3=O)SN=C4S(C)(=O)=O)c2C)cc1,-53.4
16,Cc1ccc(C(=O)N2N=C(c3ccccc3O)CC2c2ccccc2)cc1 (centres unmarked),14.6
17,Cc1ccccc1-n1cc(CNCc2c(C(=O)N(C)C)nc3ccc(Cl)cn23)cn1,-7.4
18,O=C(Cn1cnc([N+](=O)[O-])n1)NC1CC1,7.02
19,COc1ccc(S(N)(=O)=O)cc1C(=O)NCC(C)(C)N1CCCCC1,-15.2
20,O=C(Cn1cc2c(n1)CCCC2)N1CCCC1,5.98
21,CN(c1ccccc1)S(=O)(=O)c1cccc(C(=O)NCc2ccccc2CN2CCCC2)c1,-74.6
22,CC(C)N(Cc1nnc(-c2ccc(Cl)cc2)o1)C(=O)c1cc2ccccc2o1,-40.1

row,Compound,"hERG current change (%, negative = inhibition) at 10uM [%]"
1,COc1cccc(/C=C2/Oc3ccccc3N(CC(=O)NCC3CCCO3)C2=O)c1 (centres unmarked),14
2,O=C(c1ccccc1)N1CCC2(CC1)NCCc1[nH]cnc12,26.6
3,Cc1cccc(-c2ncc(CN3CCCC(CO)(Cc4cccc(Cl)c4)C3)cn2)c1 (centres unmarked),-20.6
4,CCN1CCN(c2ncnc3scc(-c4ccc(C)c(C)c4)c23)CC1,-76.4
5,CCCn1c(N)nc2ccccc21,8.05
6,CCCCN(CCCC)CCNC(=O)CSCc1ccc(C)cc1.O=C(O)C(=O)O,-63.2
7,CNC(=O)OCc1cccc(COC(=O)NC)n1.Cl,27.2
8,Cc1nc(C)c(-c2csc(NCc3ccco3)n2)s1,-10.9
9,O=C(NCCCn1ccnc1)/C(=C/c1ccco1)NC(=O)c1ccco1,-45.6
10,COc1ccc(OC)c(S(=O)(=O)N/N=C(/C)c2c[nH]c3ccccc23)c1,14.1
11,Cc1ccc(NS(=O)(=O)c2ccc(CCC(=O)NCCCOC(C)C)cc2)cc1,4.27
12,Cc1sc2ncn(CC(=O)NCCCC(=O)N3CCN(c4ccccc4F)CC3)c(=O)c2c1C,-20.9
13,CCCn1nnnc1NCc1ccc(OC)cc1,15.3
14,CCOC(=O)CCNC(=O)N1CCCC(N(C)CCc2ccccc2)C1 (centres unmarked),-49.4
15,CCn1c(CCn2ccnc2C)n[nH]c1=S,-1.48
16,Cc1ccc(Nc2ncnc3c2nnn3Cc2ccccc2)cc1,8.07
17,COc1ccc2[nH]cc(C(=O)CCl)c2c1,8.92
18,O=C(CSc1ccccc1)NCCSCc1ccccc1,-3.89
19,COc1cc(/C=C/C(=O)NCc2cccnc2)cc(OC)c1OC,0.841
20,COc1ccccc1CNS(=O)(=O)c1csc(C(N)=O)c1,20.1
